# Test results from PubChem BioAssay AID1845 (The Scripps Research Institute Molecular Screening Center, 2009).
# The campaign covered roughly 290,000 compounds. About 490 (0.17%) were called active. The sample holds actives, similar compounds and a random draw of the others, so the mix is not that of the screen. Unmarked numbers belong to inactive results. Rule as the data show it: active = inhibition above about 37%; inactive = the rest.
# Assay: compounds displacing fluorescent DNA intercalator, primary screen, artefact control for HCV NS3 helicase inhibitor project, biochemical, FID fluorescence (AID 1845);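 also: 0% = vehicle and 100% = reference compound; higher means more ethidium bromide displaced from hairpin DNA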
# Conditions: DNA fluorescent intercalator displacement, at 7.9 µM, hits give high values
row,Compound,inhibition
1,C/C(=N/OC(=O)c1ccc(Br)cc1)c1ccc(C)cc1,-5.35%
2,COc1ccccc1NC(=O)C(C)OC(=O)CC1CCCC1 (stereo not drawn),-26.3%
3,CCN(CC)CCNC(=O)Cn1cnc2sc(C)c(S(=O)(=O)N3CCOCC3)c2c1=O,11.1%
4,O=C(Cn1ccc2cc(S(=O)(=O)N3CCCC3)ccc21)NCc1ccccc1,-16.4%
5,Cc1ccc(C(=O)N/C(=C\c2cn(S(=O)(=O)N(C)C)c3ccccc23)C(=O)N2CCCC2)cc1,-52.8%
6,CCN(CC)c1ccc(NC(=O)CN2CCN(c3ccccn3)CC2)cc1,-17.6%
7,COc1cccc(CNc2nc(C(F)(F)F)nc3ccccc23)c1,-5.57%
8,CC(C)c1nc2cc(C(=O)NC(C)c3cnn(C)c3)ccc2o1 (stereo not drawn),-13.1%
9,COc1ccc(OC)c(NC(=O)CN(Cc2ccc(Cl)cc2)S(C)(=O)=O)c1,-26.1%
10,NS(=O)(=O)c1ccc2nc(NC(=O)CS(=O)(=O)c3ccc(F)cc3)sc2c1,-3.98%
11,CCN(CC)S(=O)(=O)c1ccc(N2CCOCC2)c(NC(=O)C2CSC3(C)CCC(=O)N23)c1 (stereo not drawn),-32.7%
12,O=C(/C=C/c1ccc([N+](=O)[O-])o1)NNC(=O)c1ccc(F)cc1,-4.43%
13,CCOc1ccc(C(O)Cn2c(=N)n(CCN3CCCCC3)c3ccccc32)cc1 (stereo not drawn),40.9% (active)
14,Nc1nc(Nc2ccccc2)nc(NCCO)c1[N+](=O)[O-],-6.38%
15,NS(=O)(=O)c1ccc(CCNc2nc(C(F)(F)F)nc3ccccc23)cc1,-2.69%
16,O=C(Nc1ccc([N+](=O)[O-])cc1)OCCc1ccccn1,5.74%
17,O=S1(=O)N=C(N(CCO)/N=C/c2ccccc2F)c2ccccc21,-16.3%
18,CN1CCN(c2ccc(S(=O)(=O)N3CCCCC3)cc2NC(=O)Cc2ccccc2F)CC1,17.4%
19,CCN(CC(=O)Nc1ccccc1OC)C(=O)Cn1cnc2ccccc2c1=O,-5.22%
20,Cn1c(=O)n(C)c2cc(S(=O)(=O)Nc3ccc(F)cc3)ccc21,-0.97%
21,CCC(C)(C)NC(=O)C(c1cccc(OC)c1OC)N(CC(C)C)C(=O)CCC(=O)Nc1cc(C)on1 (stereo not drawn),-44.5%
22,OC(CN=c1sc2ccccc2n1CC(O)COc1ccccc1)COc1ccccc1 (stereo not drawn),-11.1%

row,Compound,inhibition
1,CCOC(=O)c1c(NC(=S)NC)sc2c1CCCC2,-4.6%
2,COc1ccc(CCNC(=O)CN2C(=O)CCSc3ccccc32)c(OC)c1,-32%
3,Cc1cc(C)c2nc(SCCC#N)nc(C)c2c1,-17%
4,Clc1nc(NC2CCCC2)nc(N2CCOCC2)n1,-6.99%
5,COc1ccc(S(=O)(=O)NNC(=O)Nc2ccc(C)cc2)c(OC)c1,-10.4%
6,C/C(=N\Nc1cccc(C(=O)O)c1)c1ccc2c(c1)Nc1ccccc1S2,-16.1%
7,CN1CCN(CCCNC(=O)c2ccc(/C=C3\Oc4ccccc4N(Cc4ccc(Cl)cc4)C3=O)cc2)CC1,40.6% (active)
8,NC(=O)c1cc(S(=O)(=O)NCCCc2ccco2)cs1,-3.13%
9,Cc1cc(C)n(CCNS(=O)(=O)c2ccc(Cl)cc2)n1,-8.78%
10,COc1ccc(NC(=O)CSc2nc3ccccc3c(=O)n2C)cc1,-13.4%
11,Cc1sc2nc(SCCO)n(-c3ccccc3)c(=O)c2c1C,-17.8%
12,COc1ccc(N2CCN(CCNC(=O)Nc3cc(Cl)ccc3Cl)CC2)cc1,21%
13,Cc1cccc(NC(=O)CCN2CC(C)CC(C)C2)c1 (stereo not drawn),6.82%
14,O=C(Nc1ccccc1F)c1ccc(Cn2cc(Br)cn2)cc1,-14.8%
15,CCC(C(=O)NCCC(C)C)N(Cc1ccccc1Cl)C(=O)c1snc(C(N)=O)c1N (stereo not drawn),-29.9%
16,CN1CCN(S(=O)(=O)c2cccc(C(=O)Nc3cccc(S(N)(=O)=O)c3)c2)CC1,12.4%
17,O=C(C1CC(=O)N(c2ccc(F)cc2)C1)N1CCN(c2ccccc2)CC1 (stereo not drawn),-24.8%
18,Cc1cccc(OCC(O)Cn2c(=N)n(CCN3CCOCC3)c3ccccc32)c1 (stereo not drawn),18.2%
19,CCOC(=O)C1(Cc2ccccc2C)CCCN(C(=O)c2ccc(COC)o2)C1 (stereo not drawn),-43.4%
20,CC(CCc1ccc(O)cc1)NCc1ccc(Cl)cc1Cl (stereo not drawn),12.2%
21,CCOC(=O)c1c(NC(=O)C2CCN(S(=O)(=O)c3ccc(Cl)cc3)CC2)sc2c1CCCC2,43.9% (active)
22,Cc1ccc(Nc2c3c(nc4ccccc24)CCC3)cc1,6.54%

row,Compound,inhibition
1,COc1ccc(NC(=O)CCS(=O)(=O)c2cc3c(cc2Cl)NC(=O)CO3)cc1OC,-5.06%
2,Oc1c(Cl)cc(Cl)c(Cl)c1Cc1c(O)c(Cl)cc(Cl)c1Cl,42.8% (active)
3,CCOC(=O)c1c(NC(=S)NC(=O)c2ccco2)sc2c1CCCC2,0.98%
4,CC(C)(C)OC(=O)CNC(=O)c1[nH]cnc1C(=O)N[C@@H](Cc1ccccc1)C(=O)OCc1ccccc1,-34.4%
5,CSc1ncc(C(=O)Nc2ccc(C)cc2C)c(C)n1,-12.3%
6,CC(=O)c1ccc(NC(=O)c2sc3nc4n(c(=O)c3c2C)CCCCC4)cc1,-25.9%
7,NC(=O)C1CC(=O)N(c2ccc(OCC(=O)NCc3ccccc3)cc2)C1 (stereo not drawn),-4.26%
8,CN(C)c1cccc(C(=O)N2CCC(n3nccc3NC(=O)C3CCOC3)CC2)c1 (stereo not drawn),-16.7%
9,CC1CC(C)CN(S(=O)(=O)c2cccc3nonc23)C1 (stereo not drawn),-7.76%
10,Cc1cc(C)c2c(n1)nn1c(N3CCOCC3)cc(C)nc21,-11.1%
11,COC(=O)c1c(NC(=O)C(=O)N2CCCCC2)sc2c1CC(C)(C)OC2,-42.8%
12,CCN(CC)CCNC(=O)c1sc2ncn(CC(=O)Nc3ccc(C)c(Cl)c3)c(=O)c2c1C,37% (active)
13,O=C(NCCN1CCN(C(=O)c2cccc([N+](=O)[O-])c2)CC1)C(=O)NCc1ccc(Cl)cc1,-23.5%
14,CN(C)C(=O)CCC(=O)N1CCCCC1C(=O)Nc1ccc(Oc2ccccc2F)cc1 (stereo not drawn),-34%
15,Cc1c2cnn(CC(=O)NCc3ccccn3)c(=O)c2c(C)n1Cc1ccc(Cl)cc1,-39%
16,CC1CN(C(=O)CCC(=O)NC2CCN(Cc3ccccc3)CC2)c2ccccc2O1 (stereo not drawn),2.82%
17,O=C(NCC(=O)N1CCN(c2ccccc2O)CC1)c1ccc2ccccc2c1,-38.7%
18,Cc1ccccc1OCC(=O)Nc1nnc(S(=O)(=O)N2CCCC2)s1,-35.4%
19,C=CCOc1ccc(/C=C/C(=O)OCC(=O)NC2CCCCCC2)cc1,-19.4%
20,O=C(O)CCCN1C(=O)C2C3c4ccccc4C(c4ccccc43)[C@@H]2C1=O (stereo partly drawn),-12.3%
21,Cc1ccc(S(=O)(=O)N(C)C)cc1NC(=O)C1Cc2ccccc2CN1C(=O)c1ccco1 (stereo not drawn),-29.3%
22,CCCCCC1CC(COc2ccccc2)OC1=O (stereo not drawn),-26.6%

row,Compound,inhibition
1,Cc1cccc(OCC(=O)NCCCNC(=O)c2ccccn2)c1,-16.1%
2,Cc1nnc(SCC(=O)N2c3ccccc3C(C)(c3ccc(Cl)cc3)CC2(C)C)s1 (stereo not drawn),-27.2%
3,O=C(Cc1ccc(Cl)cc1)NC1CCS(=O)(=O)C1 (stereo not drawn),-2.95%
4,CCOC(=O)C(NS(=O)(=O)c1ccc(C)cc1)(C(F)(F)F)P(=O)(OCC(C)C)OCC(C)C (stereo not drawn),-11.5%
5,C#CCOCCOCCOCCNc1nc(N2CCN(C(=O)[C@H](CCC(=O)O)n3cc(C(N)CO)nn3)CC2)nc(N2CCN(C(=O)[C@H](Cc3ccc(O)cc3)n3cc(C(N)[C@H](C)CC)nn3)CC2)n1 (stereo partly drawn),6.75%
6,CCCc1cc(=O)oc2c(C)c(OCC(=O)Nc3ccccn3)ccc12,-23.4%
7,COc1ccc(-c2noc(CCCC(=O)NC3CCCC3)n2)cc1OC,-34.4%
8,COc1ccc(C(=O)COC(=O)Cn2cnc3c2c(=O)n(C)c(=O)n3C)c(OC)c1,-23%
9,CN(CCO)S(=O)(=O)c1ccc2c(c1)C(=O)c1cc(S(=O)(=O)N(C)CCO)ccc1-2,0.99%
10,CCCNC(=O)c1cnc(-c2ccccc2)nc1-c1ccccc1,-20.5%
11,CCN1CCN(c2ccc(S(=O)(=O)N3CCCCC3)cc2NC(=O)Cc2c(Cl)cccc2Cl)CC1,24.2%
12,CCOc1ccc(NC(=O)c2ccc(NC(=O)C3CCCO3)cc2)cc1 (stereo not drawn),-28.7%
13,Cc1cc(-c2nnc(CCC(=O)NC(c3ccccc3)c3ccccc3)o2)no1,-7.1%
14,O=C(c1c(F)cccc1F)N1CCN(c2ncc(Br)cn2)CC1,-20.1%
15,CS(=O)(=O)N(CC(=O)N/N=C/c1ccccn1)c1ccc(Oc2ccccc2)cc1,-33.5%
16,Cc1cnc(C)c(N2CCN(C(=O)C3CCC(=O)N(CCc4cccc(F)c4)C3)CC2)n1 (stereo not drawn),-38.6%
17,COc1cccc(NC(=O)N2C3CCCC2CC(NC(C)=O)C3)c1 (stereo not drawn),-3.46%
18,Cc1ccc(C(=O)N/C(=C/c2ccc(-c3cccc([N+](=O)[O-])c3)o2)C(=O)NCCCN(C)C)cc1,41.5% (active)
19,O=C(c1cc(S(=O)(=O)N2CCOCC2)ccc1Cl)N1CCOCC1,-0.42%
20,C#CCOCCOCCOCCNc1nc(N2CCN(C(=O)C(Cc3ccc(O)cc3)n3cc(C(N)CC(C)C)nn3)CC2)nc(N2CCN(C(=O)C(Cc3ccc(O)cc3)n3cc(C(N)C(C)CC)nn3)CC2)n1 (stereo not drawn),46.3% (active)
21,CN(C)C(=O)c1ccc(NC(=O)c2ccccc2-c2ccccc2)cc1,-15.1%
22,NC(=O)COC(=O)c1ccc2c(c1)C(=O)N(Cc1ccco1)C2=O,-2.94%
